From PubChem BioAssay AID1851 (National Center for Advancing Translational Sciences (NCATS), 2009)
Values joined by “and” are separate entries in the source; they are usually repeats but may differ in a detail not shown here. Equal entries are not always repeated. Hit rate of the full screen: of about 16,000 compounds, about 5,100 (32%) were called active. Inconclusive results (about 25%) are left out. Some of the results follow. A number with no mark means an inactive call. The call rests on the fitted dose curve; in most records, active means well fitted curve in the direction sought with a large enough effect; inconclusive means small, poorly fitted or top-dose-only effect, or effect the other way; inactive means no such curve, though single readings can be large or run the other way.

Molecular target: Cytochrome P450 3A4 (Homo sapiens) (UniProt P08684)
Experiment: Cytochrome panel assay with activity outcomes
Details: recombinant CYP, pro-luciferin dealkylation, luminescence, p450-cyp3a4; series mostly up to 57.1 µM; activity, negative = inhibition: at the top concentration
On the % scale 0 is the no-effect control and ±100 the full control effect.

Sequence of Cytochrome P450 3A4 (Homo sapiens) (P08684 whole entry, looked up): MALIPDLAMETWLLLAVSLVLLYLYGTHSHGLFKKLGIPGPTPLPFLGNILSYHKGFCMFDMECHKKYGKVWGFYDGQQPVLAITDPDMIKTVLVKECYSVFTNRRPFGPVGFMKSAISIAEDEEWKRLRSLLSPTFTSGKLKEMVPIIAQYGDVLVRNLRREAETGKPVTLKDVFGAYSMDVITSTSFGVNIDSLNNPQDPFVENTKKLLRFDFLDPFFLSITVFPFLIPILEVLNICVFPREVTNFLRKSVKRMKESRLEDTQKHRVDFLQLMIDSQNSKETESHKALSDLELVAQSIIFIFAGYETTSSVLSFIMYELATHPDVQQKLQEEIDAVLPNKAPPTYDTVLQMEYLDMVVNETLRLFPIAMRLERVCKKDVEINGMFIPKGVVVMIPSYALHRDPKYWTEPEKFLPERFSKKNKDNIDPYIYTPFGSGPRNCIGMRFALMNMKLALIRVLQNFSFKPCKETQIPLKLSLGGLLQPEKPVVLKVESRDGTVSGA

Row | SMILES | activity, negative = inhibition | AC50
1 | CCN(CC(=O)Nc1ccc2c(c1)OCCO2)C(=O)c1cccc(S(=O)(=O)N2CCOCC2)c1 | -20.1% [at 11.4 µM] | –
2 | O=C(CSCc1cccc(Cl)c1)N/N=C/c1ccc(OCC(=O)N2CCCCC2)cc1 | – | 14.1 µM (active)
3 | CNC(=O)c1ccc(-c2sc3nc(N4CCOCC4)c4c(c3c2N)CC(C)(C)OC4)o1 | – | 2.82 µM (active)
4 | C=C(C)COc1ccc(-c2n[nH]c(C)c2-c2ccc(OC)cc2)c(O)c1 | – | 10 µM (active)
5 | CCCCCn1c(=O)c(C(=O)c2ccccc2)nc2ccccc21 | -5.99% [at 2.29 µM] | –
6 | CCO[C@H](c1cc(OC)cc([N+](=O)[O-])c1OC)[C@H](C)/C=C\CC(=O)OC | – | 3.98 µM (active)
7 | C/C(CCc1ccc2c(c1)OCO2)=N\N=C1\NC(=O)CC(C(=O)Nc2ccccc2)S1 (configuration not stated) | – | 2.24 µM (active)
8 | O=C(O)CCC(=O)CCC(=O)c1ccccc1 | -7.58% | –
9 | CN(C)c1nccc(N(Cc2ccccc2)Cc2ccccc2)c1C#N | – | 12.6 µM (active)
10 | COc1cc(/C=N/NC(=O)c2cccnc2)ccc1OC(=O)c1ccc2c(c1)OCO2 | – | 1.26 µM (active)
11 | CC[C@@]1([N+](=O)[O-])C[C@H]2C=C[C@@H]1C2 | -4.49% [at 11.4 µM] | –
12 | Cc1ccc(S(=O)(=O)O/N=C2/CCCc3occc32)cc1 | 1.14% | –
13 | O=C1C[C@H]2C(=O)[C@@H]1[C@@H](C(=O)O)[C@H]2C(=O)O | -3.12% [at 11.4 µM] | –
14 | CC(=O)NCCNc1ncnc2ccc(-c3ccc(C(=O)N(C)C)cc3)cc12 | -20% | –
15 | CN(Cc1ccco1)c1ncncc1-c1cccc(C#N)c1 | – | 7.94 µM (active)
16 | CCCCN(C(=O)NC(=O)Nc1ccccc1OCC)S(C)(=O)=O | -18.4% | –
17 | C=CC[C@@H](C(=O)O)c1ccccc1 | -1.41% [at 11.4 µM] | –
18 | CCn1c(SCC(=O)c2ccccc2)nnc1-c1cccs1 | – | 8.91 µM (active)
19 | Cc1ccc(OCC(=O)Nc2ccccc2N2CCOCC2)c(C)c1 | – | 14.1 µM (active)
20 | Cc1ccc(C2CC(C(F)(F)F)n3nc(C(=O)NCCN4CCOCC4)cc3N2)cc1 (configuration not stated) | – | 7.94 µM (active)
21 | CN(C)CCNC(=O)C1CCCNC1=O (configuration not stated) | 25.9% | –
22 | CC(/C=C/c1ccccc1)=N/NC(=O)CNC(=O)c1ccc2c(c1)OCO2 | – | 6.31 µM (active)

Row | SMILES | activity, negative = inhibition | AC50
23 | COc1ccc2oc(-c3ccc(C)c(NC(=O)CSc4ccc(Cl)cc4)c3)nc2c1 | – | 11.2 µM (active)
24 | COC(=O)c1sccc1NC(=O)CN(C)NS(=O)(=O)c1ccc(F)cc1 | 3.97% | –
25 | O=[N+]([O-])c1ccc(/C=N/Nc2cc(Cl)nc(-c3ccccc3)n2)cc1 | -19% | –
26 | CCCn1nnnc1-c1cc(Cl)cc(Cl)c1 | 29.9% [at 2.29 µM] | –
27 | CC(=O)NCCNc1ncncc1-c1ccc(N(C)C)cc1 | – | 2 µM (active)
28 | Cc1cccc(-n2ncc3c(Nc4c(C)n(C)n(-c5ccccc5)c4=O)ncnc32)c1 | -22% | –
29 | CCCCc1cc(=O)oc2cc(OCC(=O)N(CC)CC)ccc12 | -26.8% | –
30 | CCn1c(C)c(C)c2cc(C(=O)Nc3cccc(Cl)c3)ccc21 | 10.3% [at 2.29 µM] | –
31 | CCOC(=O)C1CCCN(C(=O)/C=C/c2cccc([N+](=O)[O-])c2)C1 (configuration not stated) | 3.28% [at 2.29 µM] | –
32 | c1cncc(CNc2ncnc3ccc(-c4ccoc4)cc23)c1 | – | 1.58 µM (active)
33 | Cc1ccc2c(c1)N(CCC(=O)NCc1ccc3c(c1)OCO3)C(=O)CO2 | – | 0.112 µM (active)
34 | COC(=O)[C@@]1(Cc2ccc(F)cc2)[C@H]2c3cc(C(=O)N(C)C)n(Cc4c(CO)[nH]cc(C)c4=O)c3C[C@H]2CN1C(=O)c1ccccc1 | – | 1.58 µM (active)
35 | Clc1ccc(Cl)c(OCc2cc(-c3ccccc3Cl)on2)c1 | 10.7% | –
36 | O=C(O)c1nc(-c2ccccc2)[nH]c1C(=O)O | -3.83% [at 11.4 µM] | –
37 | CCOC(=O)C(=CNc1cccc(C)c1C)C(=O)OCC | – | 15.8 µM (active)
38 | O=S(=O)(c1ccccc1)N1CCC2(CCCN(c3ccccc3)C2)CC1 | – | 3.98 µM (active)
39 | COc1ccccc1OCCN1C(=O)S/C(=C\c2ccco2)C1=O | – | 14.1 µM (active)
40 | Cc1cc2c(=O)[nH]c(N)nc2nc1C | -3.61% [at 11.4 µM] | –
41 | Cc1ccc(S(=O)(=O)N2CCN(Cc3ccccc3C(F)(F)F)CC2)cc1 | – | 8.91 µM (active)
42 | Cc1ccccc1-c1ccc2ncnc(N(C)C)c2c1 | – | 3.16 µM (active)
43 | CCN1CCN(CCCNC(=O)c2cc3cc4ccc(OC)cc4nc3o2)CC1 | -17.8% | –
44 | CC(=O)OC[C@@H]1O[C@@H](O/N=C2/C[C@@H](O)[C@@H](O)[C@@H]3[C@@H]4C(=O)N([C@@H](C)c5ccccc5)C(=O)[C@H]4CC[C@@H]23)[C@H](OC(C)=O)[C@H](OC(C)=O)[C@@H]1OC(C)=O | -21% [at 11.4 µM] | –

Row | SMILES | activity, negative = inhibition | AC50
45 | CCc1nc(SCC(=O)NCCc2ccccc2)c2oc3ccccc3c2n1 | – | 3.55 µM (active)
46 | Cc1ncsc1C(=O)N1N=C2/C(=C/c3ccccc3)CCCC2C1c1ccccc1 (configuration not stated) | – | 5.01 µM (active)
47 | O=C(CCNc1cccc(Cl)c1)c1cccs1 | – | 14.1 µM (active)
48 | O=C(Cc1ccccc1I)Nc1ccccc1 | -28.6% | –
49 | CC(=O)Nc1nnc(S(N)(=O)=O)s1 | -10.2% [at 25.6 µM] | –
50 | COc1cc2c(C(=O)NCc3ccc(C)o3)cn(CC(C)C)c(=O)c2cc1OC | -15.9% [at 2.29 µM] | –
51 | COc1ccc(NC(=O)c2ccc3c(=O)n(Cc4ccco4)c(=S)[nH]c3c2)c(OC)c1 | -27% | –
52 | NCCSS(=O)(=O)CCN | 5.43% [at 11.4 µM] | –
53 | Cc1ccccc1C(C(=O)NC1CCCC1)N(C(=O)Cc1cccs1)c1ccc2c(c1)OCCO2 (configuration not stated) | – | 1 µM (active)
54 | CCNc1ncc2nc(C)c(=O)n(C)c2n1 | -19.3% | –
55 | Nc1ccc(N2CCN(C(=O)c3ccco3)CC2)cc1 | -20.2% | –
56 | O=C(O)C12CC3(C(=O)O)CC(C(=O)O)(CC(C(=O)O)(C1)C3=O)C2=O | -8.55% [at 11.4 µM] | –
57 | O=C(O)c1ccc(SSc2ccc(C(=O)O)cn2)nc1 | -8.92% [at 11.4 µM] | –
58 | Cc1cccc(CNc2cc(-c3ccc(C(=O)N(C)C)cc3)ncn2)c1 | – | 3.16 µM (active)
59 | Cc1cc(=O)n2c3ccccc3n(CC(O)CN3CCCCC3)c2c1C#N (configuration not stated) | 8.05% | –
60 | CC(C)(C)CNC(CO)C12CC3CC(CC(C3)C1)C2 (configuration not stated) | -5.44% | –
61 | CC(=O)c1cccc(NC(=O)Oc2ccccc2)c1 | 14.9% | –
62 | COC(=O)C(NS(=O)(=O)c1ccc(NC(C)=O)cc1)C(C)C (configuration not stated) | -23.1% | –
63 | CCOc1cccc(/C(O)=C2/C(=O)C(=O)N(Cc3cccnc3)C2c2ccco2)c1 (configuration not stated) | – | 12.6 µM (active)
64 | CCn1c(SCC(=O)NC2CCCCC2)nnc1-c1cc2cccc(OC)c2o1 | – | 10 µM (active)
65 | COc1ccc(Oc2ncc3nc(-c4cccs4)c(=O)n(Cc4cccc(OC)c4)c3n2)cc1 | – | 3.98 µM (active)
66 | Cc1cnc(CNc2ncncc2-c2ccc(N(C)C)cc2)cn1 | – | 2 µM (active)

Row | SMILES | activity, negative = inhibition | AC50
67 | C[C@H]1[C@H](C)OC(=O)C[C@H](O)C[C@H](O)C[C@H](O)CC[C@H](O)[C@H](O)CC(=O)C[C@H](O)[C@H](C(=O)O)[C@H](O)C[C@H](O[C@@H]2O[C@@H](C)[C@H](O)[C@@H](N)[C@@H]2O)C=CC=CC=CC=CCCC=CC=C[C@@](C)(O)[C@H]1O | 7.28% [at 11.4 µM] | –
68 | Cc1ccc(C)c(/C(=N\N=C(N)N)C2CC2)c1 | -27% [at 11.4 µM] | –
69 | COC(=O)[C@@]1(Cc2ccc(F)cc2)[C@@H]2C(=CC(=O)[C@H]2CC(=O)C(=O)N(C)C)CN1C(=O)c1ccccc1 | – | 10 µM (active)
70 | O=C(Nc1ccc2ccccc2c1)[C@H]1C[C@@H]1[C@H](NP(=O)(c1ccccc1)c1ccccc1)c1ccccc1 | – | 2.51 µM (active)
71 | COc1cc(OC)c2c(c1)C(=O)c1cc(OC)cc(OC)c1C2=O | – | 3.55 µM (active)
72 | CC(C)OP(=O)(OC(C)C)C(NC(=O)c1ccc(Br)cc1)c1ccccc1 (configuration not stated) | – | 11.2 µM (active)
73 | COc1ccc(C(=O)Nc2ccc(Cl)cn2)cc1Cl | – | 28.2 µM (active)
74 | CC(Oc1ccc(O)cc1)(P(=O)(O)O)P(=O)(O)O | -9.31% | –
75 | Cc1nc2cc(NC(=O)CSc3nc4c(C)cccc4cc3C#N)ccc2s1 | – | 2.82 µM (active)
76 | CCOC(=O)CCN1C(=O)[C@H]2[C@@H]3[C@H](O)[C@H](O)CC(=O)[C@H]3CC[C@H]2C1=O | -4.78% [at 11.4 µM] and -14.8% [at 11.4 µM] | –
77 | O=C(O)/C=C\c1c2ccc(=O)c(O)c-2oc2c(O)c(O)ccc12 | -22.7% [at 11.4 µM] | –
78 | CN[C@H](CC(=O)O)C(=O)O | 0.638% | –
79 | COc1ccc(Cc2ccccc2C(=O)O)c2ccccc12 | -12.8% [at 11.4 µM] | –
80 | Cc1cc(O)c(/C=N/Nc2cccc(Cl)c2)c(=O)o1 | – | 5.62 µM (active)
81 | CCN1C(=O)C(CC(=O)Nc2ccc(OC)cc2)N(Cc2cccnc2)C1=S (configuration not stated) | – | 11.2 µM (active)
82 | CCCC[C@@H]1C[C@H]1C(NC(=O)c1cccs1)c1ccccc1C(F)(F)F (some centres not stated) | – | 3.16 µM (active)
83 | COC(=O)c1[nH]c2ccc(Br)cc2c1NC(=O)CN1CCN(C2CCCCC2)CC1 | – | 14.1 µM (active)
84 | CCN1CCCC1CNC(=O)C(=O)Nc1ccccc1OC (configuration not stated) | -20.6% | –
85 | Nc1c2c(nc3ccccc13)CCC[C@H]2O | -4.4% | –
86 | CCn1c(C)c(/C=N/Nc2nc3ccccc3s2)c2ccccc21 | – | 8.91 µM (active)
87 | O=c1c(-c2cc(F)cc(F)c2)nc2cnc(N3CCOCC3)nc2n1-c1ccccc1 | -17.5% | –
